Experiments:
Experiment in all cases: log2 ratio of Biotin-Ahx-Ub-VS probe labelling (fragment/DMSO); higher = less target engagement (more negative = stronger competition), active = hit call of the paper (q ≤ 0.05, log2 ratio ≤ -1)
Conditions in all cases: compound concentration: 200 uM; treatment time: 3 h
USP16 = USP16 (UniProt Q9Y5T5)
How it was run: (§1)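 Global-median-normalised Spectronaut label-free quantities were compared by unpaired t-test, and values are average log2 ratios of fragment over vehicle. Only proteins with ≥2 unique peptides were used. HEK293T lysate (495 µg per sample) was treated in triplicate with fragment at 200 µM or vehicle for 3 h and then with Biotin-Ahx-Ub-VS at 0.5 µM final for 1 h. Labelled DUBs were then NeutrAvidin-enriched, digested with LysC and trypsin, and run by diaPASEF LC-MS/MS.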

USP19 = biological target: T1, USP19 (UniProt O94966)
T1 sequence (whole entry): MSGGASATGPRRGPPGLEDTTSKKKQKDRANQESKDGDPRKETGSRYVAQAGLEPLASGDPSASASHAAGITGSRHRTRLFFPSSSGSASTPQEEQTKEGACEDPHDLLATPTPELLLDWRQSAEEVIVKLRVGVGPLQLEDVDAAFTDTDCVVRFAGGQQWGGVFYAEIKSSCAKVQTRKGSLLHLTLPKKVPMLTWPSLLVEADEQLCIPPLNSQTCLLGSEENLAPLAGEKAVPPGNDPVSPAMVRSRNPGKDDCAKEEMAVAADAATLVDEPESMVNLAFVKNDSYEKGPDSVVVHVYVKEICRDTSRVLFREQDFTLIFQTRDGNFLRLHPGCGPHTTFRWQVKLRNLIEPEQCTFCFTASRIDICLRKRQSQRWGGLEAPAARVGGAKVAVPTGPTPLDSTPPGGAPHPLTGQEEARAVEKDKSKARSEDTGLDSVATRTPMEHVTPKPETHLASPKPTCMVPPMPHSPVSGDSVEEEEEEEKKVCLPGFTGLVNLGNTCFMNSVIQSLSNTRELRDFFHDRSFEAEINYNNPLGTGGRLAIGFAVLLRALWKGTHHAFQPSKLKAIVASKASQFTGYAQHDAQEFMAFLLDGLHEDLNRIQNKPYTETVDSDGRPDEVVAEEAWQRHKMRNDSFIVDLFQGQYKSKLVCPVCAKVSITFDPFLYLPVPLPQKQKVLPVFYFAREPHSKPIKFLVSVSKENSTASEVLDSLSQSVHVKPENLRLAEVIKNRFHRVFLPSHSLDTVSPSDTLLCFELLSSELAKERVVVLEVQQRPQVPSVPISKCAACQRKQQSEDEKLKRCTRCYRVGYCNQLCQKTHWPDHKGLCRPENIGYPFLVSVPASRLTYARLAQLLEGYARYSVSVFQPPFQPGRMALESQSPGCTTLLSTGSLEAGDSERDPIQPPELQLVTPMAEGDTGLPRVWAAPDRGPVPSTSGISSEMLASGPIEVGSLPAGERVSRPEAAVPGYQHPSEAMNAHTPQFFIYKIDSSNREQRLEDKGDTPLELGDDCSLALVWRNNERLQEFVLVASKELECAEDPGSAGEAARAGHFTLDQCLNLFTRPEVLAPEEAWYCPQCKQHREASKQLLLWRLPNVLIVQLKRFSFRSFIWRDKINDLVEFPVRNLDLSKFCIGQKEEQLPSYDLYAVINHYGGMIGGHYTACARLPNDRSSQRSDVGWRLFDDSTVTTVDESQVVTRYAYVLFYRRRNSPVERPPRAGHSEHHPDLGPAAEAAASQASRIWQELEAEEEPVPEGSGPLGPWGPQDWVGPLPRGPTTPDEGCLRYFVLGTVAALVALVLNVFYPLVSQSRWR
How it was run: as §1

USP24 = USP24 (UniProt Q9UPU5)
How it was run: as §1

USP25 = biological target: T2, USP25 (UniProt Q9UHP3)
T2 sequence (whole entry): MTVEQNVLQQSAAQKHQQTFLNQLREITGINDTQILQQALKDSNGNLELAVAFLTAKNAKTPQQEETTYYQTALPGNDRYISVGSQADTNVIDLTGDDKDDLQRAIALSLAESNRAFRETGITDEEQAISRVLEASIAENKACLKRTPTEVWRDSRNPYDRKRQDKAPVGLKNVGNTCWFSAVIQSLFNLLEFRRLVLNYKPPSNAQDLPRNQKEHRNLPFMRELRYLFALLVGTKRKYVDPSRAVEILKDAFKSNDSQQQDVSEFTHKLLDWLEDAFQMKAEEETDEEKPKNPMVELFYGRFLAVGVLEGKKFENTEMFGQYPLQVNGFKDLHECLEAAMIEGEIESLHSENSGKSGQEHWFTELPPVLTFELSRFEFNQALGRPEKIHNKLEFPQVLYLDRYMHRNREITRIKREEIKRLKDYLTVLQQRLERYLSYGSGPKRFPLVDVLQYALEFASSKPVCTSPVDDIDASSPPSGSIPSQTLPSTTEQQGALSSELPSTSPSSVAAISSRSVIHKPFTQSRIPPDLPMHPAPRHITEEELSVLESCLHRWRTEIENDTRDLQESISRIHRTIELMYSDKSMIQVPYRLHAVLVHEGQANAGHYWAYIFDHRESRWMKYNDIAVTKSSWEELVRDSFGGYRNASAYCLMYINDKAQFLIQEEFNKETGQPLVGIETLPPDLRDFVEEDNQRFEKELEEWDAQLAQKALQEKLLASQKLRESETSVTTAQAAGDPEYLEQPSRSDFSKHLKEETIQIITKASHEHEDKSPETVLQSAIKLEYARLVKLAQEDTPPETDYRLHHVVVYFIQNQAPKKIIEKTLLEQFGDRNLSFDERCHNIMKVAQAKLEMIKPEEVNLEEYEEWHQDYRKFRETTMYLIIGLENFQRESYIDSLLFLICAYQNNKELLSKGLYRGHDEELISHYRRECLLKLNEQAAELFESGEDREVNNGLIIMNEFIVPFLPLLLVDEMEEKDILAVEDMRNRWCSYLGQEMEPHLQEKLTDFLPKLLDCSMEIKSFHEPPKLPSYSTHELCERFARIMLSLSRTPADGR
How it was run: as §1

USP28 = biological target: T3, USP28 (UniProt Q96RU2)
T3 sequence (whole entry): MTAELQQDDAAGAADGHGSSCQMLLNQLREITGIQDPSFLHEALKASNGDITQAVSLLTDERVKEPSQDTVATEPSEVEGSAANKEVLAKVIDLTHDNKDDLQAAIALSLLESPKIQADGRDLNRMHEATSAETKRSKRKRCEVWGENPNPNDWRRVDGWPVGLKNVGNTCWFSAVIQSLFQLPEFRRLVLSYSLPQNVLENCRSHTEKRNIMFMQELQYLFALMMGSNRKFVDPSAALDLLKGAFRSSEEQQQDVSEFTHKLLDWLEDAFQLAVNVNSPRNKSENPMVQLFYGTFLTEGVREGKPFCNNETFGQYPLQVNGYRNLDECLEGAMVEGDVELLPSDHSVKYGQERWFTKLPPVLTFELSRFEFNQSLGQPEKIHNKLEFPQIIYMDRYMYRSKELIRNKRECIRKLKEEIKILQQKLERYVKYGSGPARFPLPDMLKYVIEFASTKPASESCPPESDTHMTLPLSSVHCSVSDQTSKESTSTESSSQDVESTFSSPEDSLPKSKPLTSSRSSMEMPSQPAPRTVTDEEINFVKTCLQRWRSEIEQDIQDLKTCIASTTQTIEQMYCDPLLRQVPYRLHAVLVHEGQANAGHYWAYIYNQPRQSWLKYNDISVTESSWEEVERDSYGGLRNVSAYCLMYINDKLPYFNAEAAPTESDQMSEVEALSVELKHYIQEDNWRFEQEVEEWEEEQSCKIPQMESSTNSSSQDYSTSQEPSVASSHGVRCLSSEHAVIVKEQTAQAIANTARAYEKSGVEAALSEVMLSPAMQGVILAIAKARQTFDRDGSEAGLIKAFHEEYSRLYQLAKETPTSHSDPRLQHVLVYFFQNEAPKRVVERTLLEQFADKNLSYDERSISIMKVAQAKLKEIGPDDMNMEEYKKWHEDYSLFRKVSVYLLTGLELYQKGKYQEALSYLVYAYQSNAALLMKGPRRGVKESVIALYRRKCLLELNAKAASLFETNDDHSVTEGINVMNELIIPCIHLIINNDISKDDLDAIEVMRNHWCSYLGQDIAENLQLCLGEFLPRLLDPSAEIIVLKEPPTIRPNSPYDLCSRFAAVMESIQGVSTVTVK
How it was run: as §1

Measured: log2 ratio of Biotin-Ahx-Ub-VS probe labelling

Chain of USP16 (Q9Y5T5 whole entry, looked up, the tested form may be a part): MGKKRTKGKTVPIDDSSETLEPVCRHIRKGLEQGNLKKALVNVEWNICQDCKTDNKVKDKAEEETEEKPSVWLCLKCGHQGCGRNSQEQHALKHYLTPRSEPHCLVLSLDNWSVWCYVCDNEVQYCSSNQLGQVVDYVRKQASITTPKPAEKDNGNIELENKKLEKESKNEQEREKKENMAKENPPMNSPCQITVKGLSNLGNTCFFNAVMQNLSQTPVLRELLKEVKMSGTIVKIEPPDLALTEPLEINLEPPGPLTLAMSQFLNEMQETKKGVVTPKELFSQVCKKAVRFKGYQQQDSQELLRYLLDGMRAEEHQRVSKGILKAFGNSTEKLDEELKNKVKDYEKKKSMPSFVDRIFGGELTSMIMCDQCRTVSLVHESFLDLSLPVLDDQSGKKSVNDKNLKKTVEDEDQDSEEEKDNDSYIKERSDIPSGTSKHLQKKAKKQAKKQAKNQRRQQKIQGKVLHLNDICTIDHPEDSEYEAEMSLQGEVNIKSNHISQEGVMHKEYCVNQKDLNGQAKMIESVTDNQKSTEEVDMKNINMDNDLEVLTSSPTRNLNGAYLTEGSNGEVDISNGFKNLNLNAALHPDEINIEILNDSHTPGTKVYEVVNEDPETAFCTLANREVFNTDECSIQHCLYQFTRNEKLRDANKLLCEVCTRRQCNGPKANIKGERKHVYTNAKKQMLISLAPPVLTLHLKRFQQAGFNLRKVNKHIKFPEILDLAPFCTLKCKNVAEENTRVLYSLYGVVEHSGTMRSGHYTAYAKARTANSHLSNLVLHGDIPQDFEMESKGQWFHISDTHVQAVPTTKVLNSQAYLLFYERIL
Chain of USP24 (Q9UPU5 whole entry): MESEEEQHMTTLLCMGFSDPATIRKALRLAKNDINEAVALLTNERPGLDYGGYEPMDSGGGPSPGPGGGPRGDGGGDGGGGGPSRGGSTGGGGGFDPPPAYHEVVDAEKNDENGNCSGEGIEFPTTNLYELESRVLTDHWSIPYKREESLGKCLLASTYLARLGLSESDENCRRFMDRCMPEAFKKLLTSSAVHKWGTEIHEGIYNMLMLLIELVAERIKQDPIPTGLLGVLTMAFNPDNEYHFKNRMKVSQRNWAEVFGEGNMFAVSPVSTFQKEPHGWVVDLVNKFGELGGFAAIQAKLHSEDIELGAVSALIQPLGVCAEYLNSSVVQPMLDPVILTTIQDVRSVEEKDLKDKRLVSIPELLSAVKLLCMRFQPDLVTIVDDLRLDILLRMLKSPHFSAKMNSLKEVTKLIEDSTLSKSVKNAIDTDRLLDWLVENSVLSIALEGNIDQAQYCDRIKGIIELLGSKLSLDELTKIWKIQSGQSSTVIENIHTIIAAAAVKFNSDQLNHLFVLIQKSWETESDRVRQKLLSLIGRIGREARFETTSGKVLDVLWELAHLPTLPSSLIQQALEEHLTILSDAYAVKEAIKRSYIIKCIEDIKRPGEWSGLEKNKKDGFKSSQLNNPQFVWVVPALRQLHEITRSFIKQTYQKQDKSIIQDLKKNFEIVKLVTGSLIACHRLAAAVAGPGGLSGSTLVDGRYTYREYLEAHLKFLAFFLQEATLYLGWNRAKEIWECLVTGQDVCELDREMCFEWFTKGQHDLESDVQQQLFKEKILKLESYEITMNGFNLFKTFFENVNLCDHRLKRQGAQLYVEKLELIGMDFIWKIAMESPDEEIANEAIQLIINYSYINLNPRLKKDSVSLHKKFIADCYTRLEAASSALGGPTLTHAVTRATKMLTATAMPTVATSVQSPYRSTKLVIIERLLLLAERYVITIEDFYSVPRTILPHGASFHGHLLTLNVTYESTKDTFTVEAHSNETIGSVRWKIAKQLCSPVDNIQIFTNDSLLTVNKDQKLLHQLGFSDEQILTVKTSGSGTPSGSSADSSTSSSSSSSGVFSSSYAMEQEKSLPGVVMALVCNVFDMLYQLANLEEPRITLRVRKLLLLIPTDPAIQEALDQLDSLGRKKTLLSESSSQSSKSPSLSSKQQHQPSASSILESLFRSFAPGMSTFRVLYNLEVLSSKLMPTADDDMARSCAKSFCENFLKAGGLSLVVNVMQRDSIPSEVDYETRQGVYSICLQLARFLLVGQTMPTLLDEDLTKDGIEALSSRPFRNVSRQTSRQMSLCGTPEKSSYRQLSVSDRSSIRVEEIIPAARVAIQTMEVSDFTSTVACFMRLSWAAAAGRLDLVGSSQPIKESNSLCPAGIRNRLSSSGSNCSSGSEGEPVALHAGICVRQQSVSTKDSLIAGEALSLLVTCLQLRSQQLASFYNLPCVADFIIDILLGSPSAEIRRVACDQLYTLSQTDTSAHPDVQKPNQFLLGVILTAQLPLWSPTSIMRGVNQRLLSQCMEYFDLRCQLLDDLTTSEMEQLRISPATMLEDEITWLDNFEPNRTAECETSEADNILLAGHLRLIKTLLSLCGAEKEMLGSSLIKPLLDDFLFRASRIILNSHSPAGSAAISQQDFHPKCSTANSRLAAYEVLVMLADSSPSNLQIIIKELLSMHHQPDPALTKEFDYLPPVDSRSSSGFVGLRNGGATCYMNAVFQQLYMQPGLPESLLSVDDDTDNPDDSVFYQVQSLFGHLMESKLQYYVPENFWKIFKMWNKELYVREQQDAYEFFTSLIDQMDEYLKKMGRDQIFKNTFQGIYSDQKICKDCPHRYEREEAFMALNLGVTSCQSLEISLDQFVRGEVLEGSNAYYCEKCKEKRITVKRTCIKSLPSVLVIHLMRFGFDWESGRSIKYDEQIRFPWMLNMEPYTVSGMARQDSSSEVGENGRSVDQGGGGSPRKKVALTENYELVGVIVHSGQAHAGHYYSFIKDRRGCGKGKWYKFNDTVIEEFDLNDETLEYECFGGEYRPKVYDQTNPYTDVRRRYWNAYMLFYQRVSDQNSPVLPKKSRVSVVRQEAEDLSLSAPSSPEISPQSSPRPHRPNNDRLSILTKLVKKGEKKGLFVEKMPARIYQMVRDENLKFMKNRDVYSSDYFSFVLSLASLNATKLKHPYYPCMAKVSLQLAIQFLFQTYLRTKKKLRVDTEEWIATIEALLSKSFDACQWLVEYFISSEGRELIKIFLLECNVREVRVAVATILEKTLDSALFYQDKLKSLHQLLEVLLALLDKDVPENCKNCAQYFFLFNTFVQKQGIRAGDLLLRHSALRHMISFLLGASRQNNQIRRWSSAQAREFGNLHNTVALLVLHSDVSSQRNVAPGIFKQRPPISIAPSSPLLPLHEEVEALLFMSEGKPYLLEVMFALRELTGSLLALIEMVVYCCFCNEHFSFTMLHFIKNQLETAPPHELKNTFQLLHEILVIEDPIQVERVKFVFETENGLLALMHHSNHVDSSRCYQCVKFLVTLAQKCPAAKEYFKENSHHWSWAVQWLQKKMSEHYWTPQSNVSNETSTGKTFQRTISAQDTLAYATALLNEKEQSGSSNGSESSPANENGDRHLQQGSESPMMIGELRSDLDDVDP

CN(CCc1ncc(Br)cn1)C(=O)CCl.Cl
inactive: USP16 -0.32 | USP19 -0.155 | USP24 -0.487 | USP25 -0.445 | USP28 -0.622

Source: the supplement of paper PMC11732987, “Enantioselective OTUD7B fragment discovery through chemoproteomics screening and high-throughput optimisation” (Communications Chemistry, 2025)
